An excerpt weighted towards active compounds, which were near 12% of everything screened.
JMJD2A Tudor = blocks the human JMJD2A Tudor domain | O75164 | AlphaScreen JMJD2A-Tudor / H3K4me3 peptide binding | Potency, µM (doses to about 114 µM), for the others: at the highest dose activity change, negative = inhibition, most hits filed as inhibitors | hit rate 4.4% among 390,000 | AID 504339; note: potency is the fitted concentration of half-maximal effect; % is set by controls: 0 for no effect and ±100 for the full control effect; nearly all actives have a fitted effect of over 50% in size
G9a inh = G9a (human) methyltransferase inhibition. Q96KQ7. G9a H3K9 monomethylation, AlphaScreen, 2 h. Potency, µM (doses to about 102 µM), for inactives: top-dose activity, negative = inhibition, most hits filed as inhibitors. AID 504332. hit rate 8.8% among 350,000; note: potency is the fitted concentration of half-maximal effect; % is set by controls: 0 for no effect and ±100 for the full control effect; nearly all actives have a fitted effect of over 75% in size
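Compounds were preincubated with 20 nM G9a for 15 min, after which biotinylated H3K9 peptide (500 nM) and SAM (20 uM) started a 2 h room-temperature reaction. Monomethylated product was quantified by antibody-based AlphaScreen chemiluminescence.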
PI5P4Ka inh = inhibitors of human PI5P4K alpha | P48426 | max response, % | AID 652105 | hit rate 1.2% among 330,000 | PI5P4Kalpha enzyme, ADP-Glo luminescence, 60 min; hits give low values; active = max response of -50% or lower; inconclusive = between -30% and -50%; inactive = -30% or higher; note: value at the top dose of about 77 µM; % is set by controls: 0 for no effect and ±100 for the full control effect
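Controls without substrate or without enzyme flank wells where PI5P4Kalpha converts substrate using 5 microM ATP (final). Incubation lasts 60 minutes at room temperature; ADP formed is read by ADP-Glo luminescence.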
PLK1 PBD block = PLK1 (human) polo-box domain binding inhibition; P53350; Plk1 PBD binding of FITC phosphopeptide, fluorescence polarization; Potency, µM, for the others: max response, negative = inhibition, most hits filed as inhibitors; hit rate 2.8% among 360,000; AID 720504; note: potency is the fitted concentration of half-maximal effect; series mostly up to about 57 µM; % is set by controls: 0 for no effect and ±100 for the full control effect; nearly all actives have a fitted effect of over 65% in size
HP1b binding inh = inhibitors of HP1-beta chromodomain binding to methylated histone tails; Potency, µM (series often up to 114 µM), inactives show at the highest dose activity change, negative = inhibition, hits mostly inhibitors; hit rate 0.56% among 390,000; P83916; AlphaScreen HP1-beta / biotin-H3K9me3 peptide binding; note: potency is the fitted concentration of half-maximal effect; nearly all actives have a fitted effect of over 70% in size
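AlphaScreen: HP1-beta (50 nM) preformed 30 min with biotin-H3(1-18)K9me3 peptide (50 nM) in PBS pH 7.4, 0.01% Tween-20. Compound added for 30 min at RT, then streptavidin donor/nickel chelate acceptor beads (10 ug/mL) for 30 min.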
BAZ2B inh = inhibitors of human BAZ2B bromodomain; AlphaScreen BAZ2B-H3K14Ac peptide displacement; Potency, µM (doses to about 114 µM), for the others: at the top dose activity change, negative = inhibition, hits mostly inhibitors; hit rate 4.4% among 360,000; AID 504333; note: potency is the fitted concentration of half-maximal effect; % is set by controls: 0 for no effect and ±100 for the full control effect; nearly all actives have a fitted effect of over 60% in size
Target sequence (Q9UIF8 whole entry, looked up): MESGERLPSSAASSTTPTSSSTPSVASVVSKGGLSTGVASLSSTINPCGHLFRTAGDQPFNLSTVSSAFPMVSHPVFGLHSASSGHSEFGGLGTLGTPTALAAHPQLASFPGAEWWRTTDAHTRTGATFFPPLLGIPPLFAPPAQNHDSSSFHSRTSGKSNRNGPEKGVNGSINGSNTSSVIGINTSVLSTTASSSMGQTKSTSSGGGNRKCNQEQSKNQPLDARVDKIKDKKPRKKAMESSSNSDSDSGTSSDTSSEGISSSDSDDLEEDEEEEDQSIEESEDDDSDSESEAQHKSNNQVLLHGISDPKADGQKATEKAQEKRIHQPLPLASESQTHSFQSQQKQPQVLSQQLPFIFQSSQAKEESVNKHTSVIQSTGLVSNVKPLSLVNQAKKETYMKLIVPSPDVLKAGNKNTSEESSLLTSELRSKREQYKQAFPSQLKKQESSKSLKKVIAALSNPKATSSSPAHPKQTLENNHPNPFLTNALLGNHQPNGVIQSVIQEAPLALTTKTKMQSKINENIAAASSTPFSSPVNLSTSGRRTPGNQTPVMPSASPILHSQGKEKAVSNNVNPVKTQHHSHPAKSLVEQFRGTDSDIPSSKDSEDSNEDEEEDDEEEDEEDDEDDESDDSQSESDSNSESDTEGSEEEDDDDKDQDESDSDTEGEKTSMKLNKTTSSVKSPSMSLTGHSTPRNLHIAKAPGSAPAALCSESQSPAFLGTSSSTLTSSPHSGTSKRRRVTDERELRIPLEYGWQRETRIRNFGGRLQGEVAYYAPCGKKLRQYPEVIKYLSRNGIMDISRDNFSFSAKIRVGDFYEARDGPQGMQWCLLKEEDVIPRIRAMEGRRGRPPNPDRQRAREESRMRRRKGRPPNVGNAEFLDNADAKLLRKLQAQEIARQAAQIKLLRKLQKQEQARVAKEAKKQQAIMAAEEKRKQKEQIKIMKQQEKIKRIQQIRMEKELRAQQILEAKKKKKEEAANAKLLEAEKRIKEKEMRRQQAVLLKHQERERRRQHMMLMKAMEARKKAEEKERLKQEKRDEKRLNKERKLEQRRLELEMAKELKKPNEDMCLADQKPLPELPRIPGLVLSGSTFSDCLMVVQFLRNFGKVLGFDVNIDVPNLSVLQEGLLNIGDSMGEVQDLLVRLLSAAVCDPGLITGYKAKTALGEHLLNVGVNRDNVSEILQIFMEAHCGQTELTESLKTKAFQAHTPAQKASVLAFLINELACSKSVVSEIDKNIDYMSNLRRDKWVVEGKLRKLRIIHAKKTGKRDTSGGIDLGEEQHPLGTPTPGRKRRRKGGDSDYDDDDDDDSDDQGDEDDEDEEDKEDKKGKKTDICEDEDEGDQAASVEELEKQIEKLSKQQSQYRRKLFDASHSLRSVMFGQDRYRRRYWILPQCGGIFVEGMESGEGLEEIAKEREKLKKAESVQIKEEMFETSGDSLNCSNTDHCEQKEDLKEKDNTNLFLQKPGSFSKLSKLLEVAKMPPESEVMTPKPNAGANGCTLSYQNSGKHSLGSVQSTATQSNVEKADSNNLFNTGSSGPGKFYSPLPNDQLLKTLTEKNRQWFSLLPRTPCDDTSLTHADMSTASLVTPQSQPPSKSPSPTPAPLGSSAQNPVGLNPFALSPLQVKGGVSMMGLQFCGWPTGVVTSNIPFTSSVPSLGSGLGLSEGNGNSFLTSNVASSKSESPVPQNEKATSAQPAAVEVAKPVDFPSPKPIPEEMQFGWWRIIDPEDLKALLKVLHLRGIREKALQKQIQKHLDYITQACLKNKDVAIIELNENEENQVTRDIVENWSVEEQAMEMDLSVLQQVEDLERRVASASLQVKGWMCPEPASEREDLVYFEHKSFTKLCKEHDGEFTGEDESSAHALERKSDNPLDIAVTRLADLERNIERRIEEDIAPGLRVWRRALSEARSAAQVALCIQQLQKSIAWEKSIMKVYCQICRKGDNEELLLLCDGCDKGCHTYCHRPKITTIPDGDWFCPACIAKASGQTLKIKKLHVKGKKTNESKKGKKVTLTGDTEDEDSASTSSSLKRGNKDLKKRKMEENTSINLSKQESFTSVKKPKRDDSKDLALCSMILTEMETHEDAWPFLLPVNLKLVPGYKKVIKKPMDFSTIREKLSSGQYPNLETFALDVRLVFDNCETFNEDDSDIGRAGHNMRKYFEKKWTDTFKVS
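Protein-peptide AlphaScreen: BAZ2B 50 nM, b-H3K14Ac 50 nM, 1x PBS pH 7.4 + 0.01% Tween-20. Preincubation 30 min RT; cpd 30 min RT (top 110 uM); beads 20 min RT, light-protected.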
TbPYK confirm = confirmation of Trypanosoma brucei pyruvate kinase inhibitors | Potency, µM (doses to about 76.9 µM), for the others: at the highest dose activity change, negative = inhibition, hits mostly inhibitors | shares compounds with PLK1 PBD block | recombinant TbPYK, Kinase-Glo ATP luminescence | hit rate 67% among 890; note: potency is the fitted concentration of half-maximal effect; % is set by controls: 0 for no effect and ±100 for the full control effect; nearly all actives have a fitted effect of over 70% in size
TbPYK orthogonal = orthogonal confirmation of Trypanosoma brucei pyruvate kinase inhibitors; shares compounds with PLK1 PBD block; Potency, µM (doses to about 76.9 µM), for the others: at the highest dose activity change, negative = inhibition, most hits filed as inhibitors; recombinant TbPYK, ADP-Glo luminescence, 60 min; AID 720584; hit rate 62% among 890; note: potency is the fitted concentration of half-maximal effect; % is set by controls: 0 for no effect and ±100 for the full control effect; nearly all actives have a fitted effect of over 75% in size
Active calls of the source: *; u = inconclusive; x = not tested or not shown; [ ] = another dose, or the depositor's remark. Unless noted, calls come from the whole dose curve; as a rule, active = well fitted curve in the direction sought with a large enough effect; inconclusive = small, poorly fitted or top-dose-only effect, or another doubt; inactive = no such curve, though single readings can be large; an effect the other way counts as inactive or inconclusive.

SMILES	JMJD2A Tudor	G9a inh	PI5P4Ka inh	PLK1 PBD block	HP1b binding inh	BAZ2B inh	TbPYK confirm	TbPYK orthogonal
COCCCn1c(=N)c(S(=O)(=O)c2ccccc2)cc2c(=O)n3cccc(C)c3nc21	6.6%	7.6%[59 µM]	x	x	31.3%	-0.3%	x	x
COc1ccc(CNC(=O)CCNC(=O)C2CCN(S(=O)(=O)c3ccc(OC)cc3)CC2)cc1	x	x	0.9	-13.3%	x	x	x	x
CC1=CC(=O)C(C(C)C)=CC1=NC(=O)c1ccc(C)cc1	50.1µM*	8.91µM*	-11.1	2.67µM*	22.4µM*	39.8µM*	7.94µM*	7.94µM*
CC(C)CC(=O)Nc1ccccc1OCc1cc(=O)n2ccccc2n1	-3.6%	21.3%[59 µM]	x	x	16.1%[57 µM]	7.0%	x	x
CCOC(=O)c1c(NC(=O)COc2ccccc2F)sc2c1CCCC2	9.0%	8.8%[59 µM]	x	x	25.1%	6.2%	x	x
CC(=O)N(c1ccc2ccccc2c1)C1SC(=O)N(c2cccc(C)c2)C1=O (stereo not drawn)	-19.0%	x	x	x	38.5%	x	x	x
COc1ccc(/C=C2/C(=O)ON=C2C)cc1Br	-28.8%	u	-16.7	1.89µM*	14.4%	-16.8%	u	u
c1ccc(CSc2ncnc3ccccc23)cc1	91.5%	259.2%	7.3	4.6%	123.8%	153.0%	x	x
CCOc1cc(C2Nc3ccccc3NC3=C2C(=O)CC(C)(C)C3)ccc1O (stereo not drawn)	-19.9%	u	-3.1	-5.0%	-4.1%	4.9%	x	x
COc1ccccc1Nc1sc(C(=O)c2ccc3c(c2)OCO3)c(N)c1S(=O)(=O)c1ccccc1	-23.0%	1.6%[59 µM]	x	x	26.2%[57 µM]	4.5%	x	x
CCN(CC)c1ccc(NC(=O)Cn2cc3c(n2)CCC(C)C3)c(C)c1 (stereo not drawn)	u	4.47µM*	0.2	0.3%	u	u	22.4µM*	u
CS(=O)(=O)Nc1cccc(-c2cc(Nc3ccccc3)ncn2)c1	x	-24.1%[0.501 µM]	x	x	x	x	x	x
CCOC(=O)[C@]12Cc3c(cc(OC)c(OC)c3OC)[C@H]1N(Cc1ccccc1)C(=O)c1cc(F)c(F)cc12	x	x	6.5	u	x	x	x	x
CN1CCN(C(=S)c2ccc(Br)cc2)CC1	-24.5%	20µM*	1.0	4.23µM*	-20.6%	-9.7%	7.08µM*	7.94µM*
Cc1ccc(S(=O)(=O)Nc2ccc(Nc3nccn4c(-c5ccc6ccccc6c5)cnc34)cc2)cc1	x	x	4.7	4.6%	x	x	x	x
COc1ccc(S(=O)(=O)N2CCCCCC2)cc1C(=O)OCC(=O)NC1CCS(=O)(=O)C1 (stereo not drawn)	15.4%	x	2.0	3.7%	33.3%	x	x	x
O=S(=O)(O)c1cc(O)c(N=Nc2ccc(O)cc2O)c2ccccc12	3.55µM*	x	-77.8*	u	u	x	11.2µM*	u
COc1ccccc1N1CCN(C(=O)Cn2c(=O)nc(-c3ccccc3)c3cc(Cl)ccc32)CC1	-12.6%	4.6%[59 µM]	x	x	9.5%	-10.9%	x	x
Cc1cccc(N2C(=O)CC(SC(=Nc3ccccc3)Nc3ccccc3)C2=O)c1 (stereo not drawn)	-22.6%	8.9%[59 µM]	15.1	-0.5%	30.3%	10.5%	x	x
COc1ccc2[nH]c3c4c(ccc3c2c1)C(=O)C=CC4=O	u	x	-65.2*	u	u	39.8µM*	5.01µM*	u
C/C(=N\NC(=O)c1cc(-c2ccccn2)nc2ccccc12)c1cccc([N+](=O)[O-])c1	-13.3%	-29.7%	2.4	-9.9%	38.0%	x	x	x
O=S(=O)(c1cc(O)ccc1O)c1cccc2c(S(=O)(=O)c3cc(O)ccc3O)cccc12	17.8µM*	19.6%[2.33 µM]	-90.8*	u	15.8µM*	11.2µM*	u	25.1µM*
Cc1ccc(C)c(NC(=O)C2CCCN(S(=O)(=O)c3cccc4nsnc34)C2)c1 (stereo not drawn)	-9.0%	-6.8%[59 µM]	x	x	19.4%	x	x	x
CCOc1cc2c(c3c1C(c1ccccc1)N(S(=O)(=O)c1ccc(C)cc1)C3)C(=O)C=CC2=O (stereo not drawn)	x	x	-84.7*	u	x	x	1.58µM*	2.82µM*
Cc1ccc(CN2CCS(=O)(=O)CC2)cc1	-23.4%	2.4%	7.3	-7.1%	33.1%	8.9%	x	x
SMILES	JMJD2A Tudor	G9a inh	PI5P4Ka inh	PLK1 PBD block	HP1b binding inh	BAZ2B inh	TbPYK confirm	TbPYK orthogonal
O=C(c1[nH]c(C(F)(F)F)nc1-c1ccccc1)N1CCN(c2c(Cl)cncc2Cl)CC1	x	x	-0.4	-18.7%	x	x	x	x
CCOC(=O)c1c(N)sc(N)c1C(=O)OCC	u	3.16µM*	-25.0	3.36µM*	8.91µM*	50.1µM*	31.6µM*	14.1µM*
CCOc1ccc(NC(=O)NCc2ccc3c(c2)OCO3)cc1	-10.6%	24.3%	1.3	0.3%	35.5%	-35.6%	x	x
O=C1C(=Cc2cccc(O)c2O)SC(=S)N1CCCN1CCOCC1	x	x	-71.4*	5.32µM*	x	x	4.47µM*	2.24µM*
COC(=O)c1ccc2nc(-c3ccco3)c(Cc3cccc(F)c3)n2c1	x	x	u	u	x	x	11.2µM*	7.94µM*
CC(=O)N1CC[n+]2c(-c3ccc(Cl)cc3)csc21	39.8µM*	14.1µM*	-19.9	5.97µM*	16.0%	-33.0%	15.8µM*	7.08µM*
CN(C)c1oc(-c2ccccc2[N+](=O)[O-])nc1C#N	15.8µM*	7.08µM*	-28.0	26.7µM*	u	-38.0%	1.78µM*	4.47µM*
COc1cccc(CNC(=O)CCc2c(C)nn(-c3ccc(N4CCCC4)nn3)c2C)c1	-6.7%	2.2%[59 µM]	x	x	49.9%	u	x	x
Cc1nnc(N=c2ssnc2Cl)o1	44.7µM*	2.7%[0.501 µM]	-100.7*	1.68µM*	u	u	4.47µM*	5.01µM*
Cc1ccc(N=c2ssnc2Cl)cc1	31.6µM*	1.58µM*	-65.5*	1.68µM*	15.8µM*	44.7µM*	6.31µM*	8.91µM*
Oc1ccc(C2C[C@H]3CC[C@@H]2C3)cc1O (stereo partly drawn)	20µM*	1µM*	3.3	u	79.4µM*	u	10µM*	14.1µM*
OC1(c2ccc(F)cc2)CN(c2ccccc2)C2=[N+]1CCS2 (stereo not drawn)	u	u	-4.9	-8.5%	15.4%	u	x	x
CCCOc1ccccc1C1Oc2nc(SC)nnc2-c2ccccc2N1C(C)=O (stereo not drawn)	-25.6%	-1.9%[59 µM]	x	x	17.1%	-18.9%	x	x
COc1ccccc1N(C(C)=O)C1=C(Cl)C(=O)c2ccccc2C1=O	x	x	-89.2*	2.99µM*	x	x	-100.0%	0.794µM*
Oc1[nH]c(=S)sc1C=C1N=c2ccccc2=N1	-28.5%	u	-20.6	-4.0%	-3.2%	-33.4%	22.4µM*	u

From PubChem
